Most compounds without a hit are left out; they make up all but 1.1% or so of the library.
AGP1-GFP MLPCN: alters AGP1-GFP fluorescence in TOR pathway yeast screen. S. cerevisiae AGP1-GFP multiplex flow cytometry, 3 h; GFP as percent of DMSO wells. GFP response vs DMSO, % at 10 µM. actives 0.02% (n = 320,000);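 active = GFP response relative to DMSO above a set limit, near screen average plus 3 SD, cut at about 150% in these data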;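 also: median GFP channel fluorescence of the gated AGP1 strain per well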
LAP4-GFP MLPCN: modulators of TOR pathway LAP4-GFP in S. cerevisiae. AID 2023. actives 0.34% (n = 320,000). GFP response vs DMSO, % at 10 µM. S. cerevisiae LAP4-GFP multiplex, flow cytometry GFP, 3 h; median GFP as percent of DMSO wells;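 active = GFP response vs DMSO above a set limit, about the screen mean plus 3 SD, cut at about 150% in these data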
MEP2 TOR yeast: modulators of TOR pathway MEP2-GFP in S. cerevisiae. actives 0.51% (n = 330,000). S. cerevisiae MEP2-GFP strain, flow cytometry GFP, 3 h; 100% = DMSO control level. GFP response vs DMSO, % at 10 µM. AID 2016;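 active = GFP response versus DMSO above a set limit, roughly screen mean plus 3 SD, cut at about 180% in these data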;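 also: median GFP fluorescence of the barcode-gated MEP2-GFP cells per well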
VLA-4 inh: inhibition in a human VLA-4 binding assay | P13612 | VLA-4 expressing cells, ligand binding flow cytometry | inhibition, % (about 7 µM as worked out from the volumes in the protocol) | actives 0.2% (n = 330,000) | AID 2557; in the data active = inhibition above about 50%
CIT2-GFP yeast: modulators of TOR pathway CIT2-GFP in S. cerevisiae; S. cerevisiae CIT2-GFP strain, flow cytometry, 3 h; 100 means same as DMSO wells; GFP response vs DMSO, % at 10 µM; actives 0.065% (n = 320,000); AID 2029;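 active = GFP response relative to DMSO above a set limit, near the screen mean plus 3 SD, cut at about 150% in these data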;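 also: ratio of well median GFP fluorescence to mean of DMSO wells on the plate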
RPL19A-GFP yeast: alters RPL19A-GFP fluorescence in TOR pathway yeast screen; S. cerevisiae RPL19A-GFP strain, flow cytometry, 3 h; hits give low values; percent response vs DMSO, % at 10 µM; actives 0.3% (n = 330,000); AID 2025;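 active = percent response vs DMSO below 50%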;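 also: median channel GFP fluorescence of the barcoded RPL19A-GFP strain; ratio of sample median GFP to plate DMSO average so 100% = DMSO; lower means less RPL19A-GFP as with rapamycin TOR inhibition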
LAP4-GFP pick2: reconfirmed LAP4-GFP TOR pathway modulator in yeast; shares compounds with LAP4-GFP MLPCN; S. cerevisiae LAP4-GFP strain, flow cytometry GFP, 3 h; GFP response vs DMSO, % at 10 µM; actives 20% (n = 590); AID 2621;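 active = GFP signal as percent of the solvent control above about 150%, meaning raised reporter expression, limit read from the data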;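 also: ratio of well median GFP fluorescence to plate DMSO mean so 100% = DMSO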
MEP2-GFP pick2: reconfirmed MEP2-GFP TOR pathway modulator in yeast; shares compounds with LAP4-GFP MLPCN; S. cerevisiae MEP2-GFP strain, flow cytometry GFP, 3 h; GFP response vs DMSO, % at 10 µM; actives 10% (n = 590); AID 2622;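 active = GFP signal above 150% of the solvent control wells, that is a rise of more than half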;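 also: median channel GFP fluorescence of all gated yeast cells per well; ratio of median GFP to plate DMSO average so 100% = DMSO level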
RPL19A-GFP pick2: second confirmation of modulators of TOR reporter RPL19A-GFP in yeast; actives 3% (n = 590); shares compounds with LAP4-GFP MLPCN; GFP response vs DMSO, % at 10 µM; S. cerevisiae RPL19A-GFP strain, flow cytometry GFP, 3 h; hits give low values; 100% means same as DMSO wells; AID 2623;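 active = under 65% GFP response relative to DMSO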;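 also: median GFP channel fluorescence per well over the all cells gate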
CIT2 GFP CP2: second confirmation of modulators of TOR reporter CIT2-GFP in yeast. GFP response vs DMSO, % at 10 µM. S. cerevisiae CIT2-GFP strain, flow cytometry GFP, 3 h; DMSO control wells read 100%. actives 8% (n = 590). shares compounds with LAP4-GFP MLPCN;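 active = GFP response vs DMSO above about 150%, limit read from the data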;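 also: median green fluorescence per well over all gated yeast cells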
AGP1 GFP CP2: yeast AGP1-GFP TOR reporter modulation, second cherry pick | shares compounds with LAP4-GFP MLPCN | S. cerevisiae AGP1-GFP strain, flow cytometry GFP, 3 h | AID 2643 | 590 tested, under 10 active | percent response vs DMSO, % at 10 µM;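 active = over 150 percent of DMSO response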;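 also: median GFP channel fluorescence over all cells without mother daughter split; sample median GFP divided by mean DMSO control so 100% equals DMSO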
s288c autofluor: yeast s288c autofluorescence artifact, counter-screen; shares compounds with LAP4-GFP MLPCN; S. cerevisiae s288c, 520 nm autofluorescence, flow cytometry, 3 h; hits give high values; zero means same as solvent-only cells; fluorescence change (kMESF span) at 33 µM; 610 tested, under 10 active;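 active = fluorescence span over the dose series, or activity score, above about 33, limit read from the data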
* hit, by the source's call; i = inactive; . = not tested or not shown.

SMILES	AGP1-GFP MLPCN	LAP4-GFP MLPCN	MEP2 TOR yeast	VLA-4 inh	CIT2-GFP yeast	RPL19A-GFP yeast	s288c autofluor	others
COc1ccc(N2CC(NC(=O)N3CCN(C(=O)c4ccco4)CC3)CC2=O)cc1OC (stereo not drawn)	101	104	106	-11	103	101	.
O=C1Nc2ccccc2C1(O)Cc1ccncc1 (stereo not drawn)	98	93	103	0	97	95	.
CSc1ccc(NS(=O)(=O)c2ccc(-n3cnnn3)cc2)cc1	98	97	100	8	96	99	.
Cc1ccc(C)c(/C=C/C(=O)c2ccccc(=O)c2O)c1	67	135	96	-4	72	91	14	LAP4-GFP pick2=145;MEP2-GFP pick2=168*;RPL19A-GFP pick2=78;CIT2 GFP CP2=152*;AGP1 GFP CP2=82
COc1ccc(-n2nc(C(=O)NCC(=O)NCc3ccc(F)cc3)c3ccccc3c2=O)cc1OC	106	97	101	-7	107	102	.
CC(=O)NC1(C(F)(F)F)C(=O)Nc2c1c(=O)[nH]c(=O)n2-c1ccccc1 (stereo not drawn)	99	97	97	3	101	96	.
O=C(Oc1oc(-c2ccco2)nc1C=Nc1ccccc1)c1ccco1	79	203*	90	-2	71	98	0.3
COc1ccc(C2=NS(=O)(=O)N(C)C(C(=O)N3CCc4ccccc4C3)=C2)cc1OC	97	94	104	17	100	97	.
CCCN1CCC(=O)N([C@H](CSc2ccccc2)CC(C)C)CC1	100	97	105	-10	95	101	.
C=CCOc1ccc(C(=O)/C=C2/C(=O)Nc3ccccc32)cc1	105	105	106	39	97	105	-0.2
CN(C)c1ccc(/C=C/c2cc[n+](C)cc2)cc1	123	199*	249*	i	182*	116	11
C/C(=N/NC(=O)CNC(=O)c1cccnc1)c1ccc([N+](=O)[O-])cc1	97	100	105	34	91	97	.
O=C(COC(=O)Cn1nnc(-c2ccccc2)n1)Nc1cc(F)ccc1F	98	94	98	3	101	98	.
C[C@H]1CC[C@H]2C(=O)N[C@H](Cc3ccccc3)C(=O)N2[C@@H]1c1ccccc1	105	92	102	-8	97	98	.
Cc1cc(C)c(C)c(S(=O)(=O)NCC(=O)Nc2ccc(F)cc2)c1C	104	102	103	-1	95	105	.
COc1ccc2[nH]c3c(c2c1)CCNC3C1CC=C(C)CC1 (stereo not drawn)	93	109	90	1	90	93	.
Oc1ccc2ccccc2c1/C=N/Nc1nnc(-c2ncc[nH]2)c2ccccc12	72	277*	194*	-13	111	92	40*
Cc1ccc(C(=O)NCc2ccc3c(c2)OCO3)cc1C	97	95	101	12	95	99	.
COCCNc1nc(C)cc(-c2cc(C(=O)Nc3ccccc3)on2)n1	89	103	90	33	93	98	.	LAP4-GFP pick2=102;MEP2-GFP pick2=103;RPL19A-GFP pick2=100;CIT2 GFP CP2=107;AGP1 GFP CP2=98
C/C(=N\NC(=O)c1c[nH]c2ccccc12)c1ccccn1	114	107	103	2	108	99	.
O=S(=O)(/N=C(\Sc1ccc(Cl)cc1)c1ccccc1)c1ccccc1	93	214*	88	9	82	83	-2.2
CCOC(=O)Cn1c(CN2CCOCC2)nc2c1c(=O)n(C)c(=O)n2C	106	222*	95	-11	101	69	.	LAP4-GFP pick2=108;MEP2-GFP pick2=119;RPL19A-GFP pick2=101;CIT2 GFP CP2=115;AGP1 GFP CP2=99
Cc1ccc2[nH]cc(/C=C/c3cc[n+](C)cc3)c2c1	105	151*	217*	i	147	115	5.4
Cc1ccc(C2=NN(S(C)(=O)=O)C(c3ccc4c(c3)OCO4)C2)cc1 (stereo not drawn)	99	105	106	i	128	108	4.6
COc1ccccc1NC(=O)CC(=O)c1ccccc1	92	103	116	8	100	104	.	LAP4-GFP pick2=101;MEP2-GFP pick2=101;RPL19A-GFP pick2=97;CIT2 GFP CP2=106;AGP1 GFP CP2=91
SMILES	AGP1-GFP MLPCN	LAP4-GFP MLPCN	MEP2 TOR yeast	VLA-4 inh	CIT2-GFP yeast	RPL19A-GFP yeast	s288c autofluor	others
COc1ccc(-c2nnc(SCC(=O)NC3CC3)o2)cc1	102	109	103	13	94	99	.
O=C1C=CC(=O)N1c1ccc(Sc2ccc([N+](=O)[O-])cc2)cc1	69	162*	102	27	85	85	3
CCOC(=O)CSC1=NC(=O)/C(=C/c2ccc(OC)cc2)S1	93	152*	96	36	75	94	2.3
NC(=O)C1CCCN(C(=O)c2ccc(NC(=O)c3cccs3)cc2)C1 (stereo not drawn)	104	101	100	4	100	105	.
COc1cc(C(=O)N(C)CCOc2ccc(C)cc2)ccc1OC1CCN(C(C)=O)CC1	104	94	103	3	106	103	.
O=[N+]([O-])c1ccc(N=Nc2c(Cl)cc(O)cc2Cl)cc1	81	278*	107	3	84	96	0.82

Assay outcomes from PubChem.
